# PMC12136788
# In all, about 24,000 sequences were measured (“enrichment r”: median about 0.99, highest 2% from about 3.7 on). The sample holds the highest values, similar sequences and a random draw of the others, so the mix is not that of the screen.
# B1: chr4:140556289:140556290:+_ENSMUSG00000036622_ENSMUST00000037055|mus_mus|mus_mus_mus_hu_False|48_48 (ssRNA)
# RNA: GGGAGUUCUACAGUCCGACGAUCGAUGGAGCUCACCAGGCCCCCUUUUGCCGUGCAGAACCCUGUGCGGGUCACCACUGCCAGGACACGGGGUCCCACAUAGGCCCGGGCCUGCAAGAUGAGGGUCCCGCAGAAGAGUGUGUGCAACAGAGGAUUGAGCAUCA
# B2: 134094901_134095021_423_5pUTR_ENSG00000151502_ENST00000281187|human|control|control (ssRNA)
# RNA: GGGAGUUCUACAGUCCGACGAUCCUCAUCGCACCGCCGGGCCGGGCGGGUCUCGGUAAGGACCGCUCCCUCGCACCGGGGCGCGGGCUGCCCUAGGUAAAGAAGGCCAGAGGGCCCGAUGCGCGAGCGCGCUCGGCCGCCGCGCAACAGAGGAUUGAGCAUCA
# B3: chr14:63765801:63765802:-_ENSMUSG00000021273_ENSMUST00000054963|mus_mus|motif|central (ssRNA)
# RNA: GGGAGUUCUACAGUCCGACGAUCCUGCUUGGUUUUGCUUGAUGAUGGGUCUGAGUUGGGGAUCCGGUGAUAAAUCUCUUCGGUGUACUGGUAUAUGAUAGCUUUGACGGCAGGCAUGUUGGUGGCAUCCAUCAUGAGGGUGACCAACAGAGGAUUGAGCAUCA
# B4: 46153067_46153187_242_5pUTR_ENSG00000159596_ENST00000372025|human|control|control (ssRNA)
# RNA: GGGAGUUCUACAGUCCGACGAUCGAUAAAACUGAAGACAUGUAGUAGGAGAUCUCAGGGGCCCACGCCGGCCAGUCCCUCCAAUCCUCCGGAUUCUAGGUAGUCUAGCUUCCUGGUUGCCAGCCAUUACACGGUUUAGCUUUCCAACAGAGGAUUGAGCAUCA
# B5: chr7:54825262:54825263:-_ENSG00000132432_ENST00000352861|hu_hu|hu_hu_hu_mus_False|48_58 (ssRNA)
# RNA: GGGAGUUCUACAGUCCGACGAUCCUGCCGGCUGGGCUCCACAAACUGCAUUACCUGAUCCAUGUUUGUUGGAUGGCACACCUAAAAUGCCAGGGACCGUAGCUCAGGAGAGAACCGAGCCCAACGGAACCGGAAGCUGGCAACCAACAGAGGAUUGAGCAUCA
# B6: chr2:48026839:48026840:+_ENSG00000116062_ENST00000540021|hu_hu|hu_hu_hu_mus_False|1_48 (ssRNA)
# RNA: GGGAGUUCUACAGUCCGACGAUCAUAGUGAGCCACUAGCGUCCUAAAUCUGGAACAGUGGCGGUCAUCCGAAAACUGGCCGAUGAAAAACUUUCCCAGUGAAGUGUCCACAAAGCAAACACCAUACACACGAGUGUGGCCAGACAACAGAGGAUUGAGCAUCA
# B7: 62642993_62643113_3073_3pUTR_ENSMUSG00000032244_ENSMUST00000034775|mouse|control|control (ssRNA)
# RNA: GGGAGUUCUACAGUCCGACGAUCCAUAUGUGUCCUCAUUCCUUUUCAUCUUACACCUAAUUAGGGAGACACCAAUGCCCUAUGGAAAGGCAGUUUCCAAUUUUUAAAGAUACAACACACAAGGACAGGGCUAGAAAAGGACGACAACAGAGGAUUGAGCAUCA
# B8: chr5:135513207:135513208:+_ENSG00000113658_ENST00000545279|hu_hu|FALSE|FALSE (ssRNA)
# RNA: GGGAGUUCUACAGUCCGACGAUCAAUGUAAGCUCACAGUAUCUGUACUCAAAGUUUCUCUAAAAUUAAAACAAGUCCACUAACAAUAUAAUUGAAAAGAAUACUUCUGCAUUAUGAAACAGAAGAUAUGGGGUUCAGAGGGGACAACAGAGGAUUGAGCAUCA
# B9: 120959283_120959403_3001_3pUTR_ENSG00000154114_ENST00000422003|human|control|control (ssRNA)
# RNA: GGGAGUUCUACAGUCCGACGAUCUGAAGAAUUUACAAGUCACCUAAAAAUUUCAUAAAAAAAUUAAAUUUGUAGGAGGGGUAGAAUUAUGUAACAAAGGUCAAAAGGUCAAAUGCAAUCAGAUAAUAACUGCAUUCUUUGAAACAACAGAGGAUUGAGCAUCA
# B10: 243667512_243667632_2619_3pUTR_ENSG00000117020_ENST00000366539|human|control|control (ssRNA)
# RNA: GGGAGUUCUACAGUCCGACGAUCUUCUCAUCACUAAAAAAUAAAUACUACUGCAAUAUAAACAAAAUCAUAAAAGGACAUUCAAAGUUUCAACAUCUGAGAAAAAGCUAAUUCACGUAGAACUGAAAGUAAAAAAUUAAAUAACAACAGAGGAUUGAGCAUCA
# B11: 58873449_58873569_2464_3pUTR_ENSMUSG00000025092_ENSMUST00000066285|mouse|control|control (ssRNA)
# RNA: GGGAGUUCUACAGUCCGACGAUCAUCCAAGAUCAUUUUAAAAGACCUCCAAUGAAUGUUUCCCCCACCCUACCCUGCCCCCGGCACAGAGUGGGCGUCCUAAGCCUUCCCUUUCAGAGCCCUCUUCCAAGCAGGCUGCACCCACAACAGAGGAUUGAGCAUCA
# B12: chr1:109605286:109605287:-_ENSG00000197780_ENST00000461096|hu_mus|hu_hu_hu_mus_True|88_108 (ssRNA)
# RNA: GGGAGUUCUACAGUCCGACGAUCAAGAACAAUAACAACAUUCAGUAUACUUAAAUCAUGCAAUUAUCCUUAUUAUAAGCUAAGCAGAAUAAUAAUUUAAUACCGUAAGUGAACUACACACAAAGCCUGAACCGCGAAAAUGGUCAACAGAGGAUUGAGCAUCA
# B13: 133975328_133975448_5492_3pUTR_ENSG00000205060_ENST00000378509|human|control|control (ssRNA)
# RNA: GGGAGUUCUACAGUCCGACGAUCUCUCCCAUUCCAGCUUGGUACACACUGAACACAUUUGAGGCUUAUGACUGGUUCUUUUACUUACAAAUAUUGUUUAGACACAUUUUCAAAUGUCACACCAAUCAAUAAUAAUAAGGAAUGCAACAGAGGAUUGAGCAUCA
# B14: chr10:115881139:115881140:-_ENSG00000165813_ENST00000369287|hu_hu|FALSE|FALSE (ssRNA)
# RNA: GGGAGUUCUACAGUCCGACGAUCAUAAAAAUAUUUUCACCAGGGUAGCAUAUAUAACAACAUUUACAUUAUUAAGGAUUCUAUUUUUUUCUUUUACUGAUAAAUCUUGGUUUAAAUUUGCAUGUAACAAUUUUUAGAAAAUAACAACAGAGGAUUGAGCAUCA
# B15: chr11:21040623:21040624:+_ENSMUSG00000020134_ENSMUST00000093290|mus_mus|motif|central (ssRNA)
# RNA: GGGAGUUCUACAGUCCGACGAUCAAUGUGCACGGUGCUAGGCUUCACCCCAUUUGCCUUAGGUCUUUUAAACAAAGCAAACCGGCUUUUCCUCCUUCCUCUAUCACCGUUUGGGAGAGAUCCAUUAUAUCCUAAGACAAUGAGCAACAGAGGAUUGAGCAUCA
# B16: chr8:42881778:42881779:+_ENSG00000168172_ENST00000307602|hu_hu|FALSE|FALSE (ssRNA)
# RNA: GGGAGUUCUACAGUCCGACGAUCCUGAAGUUAGGGGCAAUCUGCAGGUUUGUGUUUCAGGAGGCAGGCAAACCAAAGGUAAGAACAUCUUCUGAUUAACUGUAAGAUGGGAUAAUUUUUAUGAAUACAACUUCAGAAAGCAUCCAACAGAGGAUUGAGCAUCA
# B17: chr7:75932113:75932114:+_ENSG00000106211_ENST00000248553|hu_hu|hu_hu_hu_mus_False|8_18 (ssRNA)
# RNA: GGGAGUUCUACAGUCCGACGAUCCUGCGACCACUCAUCGGGCAACCGGGGCACCCCGAAAGCUUGAUCGAAGAGGCGGCUGUGUGCAGGGUACCAGUCCCGGAAUGGUUCCCAGCUGCCCCGCAGGAGCGAGAAGGAGGGCACCAACAGAGGAUUGAGCAUCA
# B18: 171752885_171753005_485_CDS_ENSG00000010165_ENST00000361735|human|control|control (ssRNA)
# RNA: GGGAGUUCUACAGUCCGACGAUCGGUGGCAUUACAUUCCUUCAUUUGCUUGAUGACAACCUCACUGAUGUCGAUGUUCACUAUAUCCCGAUAGCCCACAUCAUACAGUUGCUCACUCAGUUCUGAGUUGCCACACCCAAUCACCAACAGAGGAUUGAGCAUCA
# B19: 59346998_59352246_650_CDS_ENSG00000215114_ENST00000399598|human|control|control (ssRNA)
# RNA: GGGAGUUCUACAGUCCGACGAUCAUCCAAAUUCACUUGGCCACCAUGAACAAGGCGCUGAAGCUCCAGGGGAAUCUCUCCUCUCUUAACAGACUCCAGAAAUUGAGCAUUUGUUGGUUCAUUGUAAGGUCUCAAUUCUCCAUCCAACAGAGGAUUGAGCAUCA
# B20: 244175_244709_261_3pUTR_ENSG00000185627_ENST00000382671|human|control|control (ssRNA)
# RNA: GGGAGUUCUACAGUCCGACGAUCUUACACAGGAUCACUGCCUCAUCACUACUUUUCACCUUCUCACGAGUCUUUUCCAGAAAAGUAAGAGCCACAUUAGGAUCAGUCAUCUGUCUAACUACAUGAAGAAUGAUUUCCACGAGGCAACAGAGGAUUGAGCAUCA
# B21: chr5:176910979:176910980:-_ENSG00000196923_ENST00000355841|hu_hu|FALSE|FALSE (ssRNA)
# RNA: GGGAGUUCUACAGUCCGACGAUCCCCAGCGUCGAUCUUGAAGUCACAGCCAUGGCAUUUCGUGCCAAACAUCUUCUCAUAGUCUCGCUCGCAAUAGGGCACGCCCUCCUCCAUGUAGAAGGCCCUGUUCCGGAUGGGCGUCUUCAACAGAGGAUUGAGCAUCA
# B22: 118753231_118753351_2268_3pUTR_ENSG00000125354_ENST00000354416|human|control|control (ssRNA)
# RNA: GGGAGUUCUACAGUCCGACGAUCUGAAAUACCUCACAAGAAGAAUUCGGUAAGGCUAUCAUUCAAGACUCUAGGCUGGUAAUAAUAUUCAGGUUUAUUCUCCCUUUUGCAUCUGUGGGAUACCCAGAGUUAGAGAGAGGGGAACAACAGAGGAUUGAGCAUCA
# Biological target: T1, UNK ZnF1-3 (human, UniProt Q9C0B0 31-174)
# T1 sequence: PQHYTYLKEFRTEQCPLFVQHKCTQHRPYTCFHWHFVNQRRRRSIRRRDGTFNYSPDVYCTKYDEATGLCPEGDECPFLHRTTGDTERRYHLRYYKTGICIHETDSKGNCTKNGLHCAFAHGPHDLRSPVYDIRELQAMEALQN
# Assay: nsRBNS (natural sequence RNA bind-n-seq); RBNS binding buffer (assumed for nsRBNS): 25 mM Tris pH 7.5, 150 mM KCl, 3 mM MgCl2, 0.01% Triton X-100, 500 ug/ml BSA, 20 U/ml SUPERase-In, 4 C; UNK is unkempt and MSI1 is Musashi-1; names of the RNAs are library labels; protein concentration not given here; high values mean tight binding
row,Binder,binding signal
1,B1,0.98 enrichment R
2,B2,0.289 enrichment R
3,B3,1.69 enrichment R
4,B4,0.934 enrichment R
5,B5,1.16 enrichment R
6,B6,1.03 enrichment R
7,B7,1.66 enrichment R
8,B8,1.67 enrichment R
9,B9,4.1 enrichment R
10,B10,5.18 enrichment R
11,B11,5.4 enrichment R
12,B12,0.813 enrichment R
13,B13,1.3 enrichment R
14,B14,3.75 enrichment R
15,B15,0.75 enrichment R
16,B16,3.56 enrichment R
17,B17,1.07 enrichment R
18,B18,0.654 enrichment R
19,B19,1.23 enrichment R
20,B20,1.47 enrichment R
21,B21,0.849 enrichment R
22,B22,1.58 enrichment R
